Assay results as given in PubChem BioAssay (NCATS).
Inconclusive results are not listed. A number with no mark means an inactive call. The source made the active and inactive calls. Calls follow the shape of the dose curve; as a rule, active = well fitted cell-killing curve with a large enough effect; inconclusive = small, poorly fitted or top-dose-only effect, or effect the other way; inactive = flat fitted curve, though single readings scatter.

test: MultiTox-Fluor Cytotoxicity Assay - LYMP1-002 - Live Cells (AID 955); conditions: LYMP1-002 lymphoblastoid live-cell protease fluorescence viability; series mostly up to 46.1 µM; viability change, negative = cytotoxic: at the top concentration
Source text: NIH Chemical Genomics Center [NCGC]
NIH Molecular Libraries Screening Centers Network [MLSCN]
National Institutes of Environmental Health Sciences [NIEHS]
National Toxicology Program [NTP]
We have developed a 1536-well cell-based assay for quantitative high throughput screening (qHTS) against a number of cell lines to determine in vitro cytotoxicity of small molecules. This particular assay uses a human lymphoblastoid cell line (LYMP1-002) purchased from Coriell Institute.
NCGC Assay Protocol Summary:
The MultiTox-Fluor Cytotoxicity Assay (Promega) is a homogeneous method to simultaneously measure the relative number of live and dead cells in culture by detecting changes in cell membrane integrity. There are two fluorogenic peptide substrates in the assay reagent. Viable cells are determined when the cell-permeant substrate (GF-AFC) enters the cell and is cleaved by protease from live cells resulting in liberated fluorophore. This live-cell protease activity restricted to viable cells is proportional to cell number. The dead cells are determined by using fluorogenic cell-impermeant peptide substrate (bis-AAF-R110) which cleaved by dead cell proteases leaking from damaged cell membrane.
Using the MultiTox-Fluor Cytotoxicity Assay, the relative number of live cells was measured in the lymphoblastoid cell line with complete culture medium following compound treatment for 16 hours. The assay was performed in opaque black Kalypsys 1536-well plates. In the screen, tetraoctylammonium bromide was used as positive control. Library compounds were measured for their ability to cause acute toxicity in the cell line, as reflected by a decrease in live cell protease activity, in a concentration-dependent manner. […] AC50 values were determined from concentration-response data modeled with the standard Hill equation.
qHTS protocol for MultiTox-Fluor Cytotoxicity assay
[Step] [Parameter] [Value] [Description]
1. Reagent; 5 uL; 2500 lymphoblastoid cells/well
2. Time; 5 hr; 37 C incubation
4. Controls; 23 nL; Tetraoctylammonium bromide 6.4pM to 92 uM
5. Time; 16 hr; 37 C incubation
6. Reagent; 5 uL; MuliTox-Fluor Assay reagent
7. Time; 60 min; Room Temperature
8. Detection; live-cell fluorescence (Ex/Em=405/510); EnVision plate reader
Keywords: cell viability, cytotoxicity, lymphoblastoid cell line, fluorescence, NTPHTS, NTPHTS_NCGC, NIEHS, EPA, DSSTox, MLSMR, MLSCN, NIH Roadmap, qHTS, NCGC
% is scaled to controls: 0 for no effect and ±100 for the full control effect; potency is read from the fitted curve at half-maximal effect.

Q: With `Nc1ccc(N=Nc2ccccc2)c(N)n1` as the compound, how does the “viability change, negative = cytotoxic” value read?
A: -11.9%

Q: Which “viability change, negative = cytotoxic” value does the source give for `OCl` here?
A: -1.53%

Q: Which “viability change, negative = cytotoxic” value does the source give for `Oc1cccc(O)c1O` here?
A: -1.11%

Q: Which “viability change, negative = cytotoxic” value does the source give for `c1ccc2ccccc2c1` here?
A: 3.52%

Q: Which “viability change, negative = cytotoxic” value does the source give for `C[C@H](CCC(=O)O)[C@H]1CC[C@H]2[C@@H]3[C@H](O)C[C@@H]4C[C@H](O)CC[C@]4(C)[C@H]3C[C@H](O)[C@]12C` here?
A: -1.35%

Q: With `NC(N)=O` as the compound, how does the “viability change, negative = cytotoxic” value read?
A: -0.747%

Q: With `OCc1ccccc1` as the compound, how does the “viability change, negative = cytotoxic” value read?
A: 4.22%

Q: Which “viability change, negative = cytotoxic” value does the source give for `CC1=CC(=O)NS(=O)(=O)O1` here?
A: 2.17%

Q: With `C[C@H]1O[C@@H](O[C@H]2[C@@H](O)C[C@H](O[C@H]3[C@@H](O)C[C@H](O[C@H]4CC[C@@]5(C)[C@H](CC[C@@H]6[C@@H]5C[C@@H](O)[C@]5(C)[C@@H](C7=CC(=O)OC7)CC[C@]65O)C4)O[C@@H]3C)O[C@@H]2C)C[C@H](O)[C@@H]1O` as the compound, how does the Potency read?
A: 501 nM (active)

Q: With `OC[C@H]1O[C@@H]2O[C@H]3[C@H](O)[C@@H](O)[C@@H](O[C@H]4[C@H](O)[C@@H](O)[C@@H](O[C@H]5[C@H](O)[C@@H](O)[C@@H](O[C@H]6[C@H](O)[C@@H](O)[C@@H](O[C@H]7[C@H](O)[C@@H](O)[C@@H](O[C@H]1[C@H](O)[C@H]2O)O[C@@H]7CO)O[C@@H]6CO)O[C@@H]5CO)O[C@@H]4CO)O[C@@H]3CO` as the compound, how does the “viability change, negative = cytotoxic” value read?
A: -6.38%

Q: Which “viability change, negative = cytotoxic” value does the source give for `O=P(O)(O)O` here?
A: 9.55%

Q: With `CC(C)O` as the compound, how does the “viability change, negative = cytotoxic” value read?
A: -12.7%

Q: For `OB(O)O`, which “viability change, negative = cytotoxic” value is on record?
A: 5.53%

Q: With `CC(C)(C)CC(C)(C)c1ccc(OCCO)cc1` as the compound, how does the “viability change, negative = cytotoxic” value read?
A: -11.9%

Q: With `CC/C=C\C/C=C\C/C=C\CCCCCCCC(=O)O` as the compound, how does the “viability change, negative = cytotoxic” value read?
A: 1.78%

Q: Which “viability change, negative = cytotoxic” value does the source give for `[O-][N+](=Nc1ccccc1)c1ccccc1` here?
A: -5.43%

Q: For `CO`, which “viability change, negative = cytotoxic” value is on record?
A: -0.767%

Q: Which “viability change, negative = cytotoxic” value does the source give for `C=C1C(CCl)(CCl)C2(Cl)C(Cl)C(Cl)C1(Cl)C2(Cl)Cl` (stereo unspecified) here?
A: -19.9%

Q: With `CC[C@H]1OC(=O)[C@H](C)[C@@H](O[C@H]2C[C@@](C)(OC)[C@@H](O)[C@H](C)O2)[C@H](C)[C@@H](O[C@@H]2O[C@H](C)C[C@H](N(C)C)[C@H]2O)[C@](C)(O)C[C@@H](C)CN(C)[C@H](C)[C@@H](O)[C@]1(C)O` as the compound, how does the “viability change, negative = cytotoxic” value read?
A: 0.339%

Q: With `CCCCO` as the compound, how does the Potency read?
A: inactive

Q: For `CO/N=C(/C(=O)N[C@@H]1C(=O)N2C(C(=O)O)=C(COC(N)=O)CS[C@H]12)c1ccco1`, which “viability change, negative = cytotoxic” value is on record?
A: -0.0751%

Q: With `Oc1ccc(/C=C/c2cc(O)cc(O)c2)cc1` as the compound, how does the “viability change, negative = cytotoxic” value read?
A: -13.6%

Q: With `Cc1ccc(S(=O)(=O)O)cc1C` as the compound, how does the “viability change, negative = cytotoxic” value read?
A: 3.73%

Q: With `Nc1ncnc2c1ncn2[C@H]1CC[C@@H](CO)O1` as the compound, how does the “viability change, negative = cytotoxic” value read?
A: -5.8%

Q: With `OCC(O)CO` as the compound, how does the Potency read?
A: inactive

Q: Which “viability change, negative = cytotoxic” value does the source give for `CC1=CCC2CC1C2(C)C` (stereo unspecified) here?
A: -0.716%

Q: For `ClC(Cl)Cl`, which “viability change, negative = cytotoxic” value is on record?
A: 3%

Q: Which “viability change, negative = cytotoxic” value does the source give for `CCCCC` here?
A: 1.19%

Q: For `COC(=O)c1ccccc1O`, which “viability change, negative = cytotoxic” value is on record?
A: 8.98%

Q: Which “viability change, negative = cytotoxic” value does the source give for `C[C@H](CCC(=O)O)[C@H]1CC[C@H]2[C@@H]3CC[C@@H]4C[C@H](O)CC[C@]4(C)[C@H]3C[C@H](O)[C@]12C` here?
A: 0.639%

Q: With `O.O.O.O.O.O.O.O=S(=O)([O-])[O-].[Co+2]` as the compound, how does the “viability change, negative = cytotoxic” value read?
A: -3.89%

Q: With `Cc1ncc[nH]1` as the compound, how does the “viability change, negative = cytotoxic” value read?
A: -6.48%

Q: With `C/C=C/C=C/C(=O)O` as the compound, how does the “viability change, negative = cytotoxic” value read?
A: 2.73%

Q: Which “viability change, negative = cytotoxic” value does the source give for `Nc1nccs1` here?
A: 7.41%

Q: Which “viability change, negative = cytotoxic” value does the source give for `NCCN` here?
A: 2.11%

Q: With `CCOC(C)OCC` as the compound, how does the “viability change, negative = cytotoxic” value read?
A: 4.03%
